MARV entry inh – qHTS for inhibitors of binding or entry into cells for Marburg Virus. Marburg virus pseudotyped entry inhibition, cell reporter. AID 540276, 2011. Potency, µM (highest dose often 37.8 µM), hits mostly inhibitors. 300,000 tested, 1.8% active; calls by dose curve; tested in HEK293 cells
HCMV inh – qHTS Assay for inhibitors of the human cytomegalovirus (HCMV); HFF cells, HCMV-luciferase reporter, 72 h; hits give low values; activity change, negative = inhibition, % at 57.5 µM; 410,000 tested, 4.5% active; AID 1259415, 2018; in the data active means activity change below about -60%; inconclusive means no clear call, values can overlap the other calls; inactive means above about -39%
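Cell-based, HFFs, 1000 cells/well, 16 h 37C; cpds in DMSO + HCMV-luc, MOI 1 PFU/cell; 72 h 37C; OneGlo luminescence after 5 min RT; norm. to buffer vs Salinomycin 10uM.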
HCV inh – qHTS Assay for Inhibitors of Hepatitis C Virus (HCV); Huh7.5.1 HCVcc-Cre infection, luciferase reporter, 44 h; Potency, µM (doses to about 41.8 µM), most hits filed as inhibitors; 340,000 tested, 3.4% active; AID 651820, 2012; active means well fitted inhibition curve with a large enough effect; inconclusive means small, poorly fitted or top-dose-only effect, or another doubt; inactive means no such curve, though single readings can be large or run the other way
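Infectious HCV cell culture screen: compound-treated cells (1,000/well, pre-plated 4 h) are infected with HCVcc-Cre at roughly 0.5 moi and grown 44 h. Infection is quantified by luciferase signal after 15 min substrate incubation at room temperature.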
FMDV antiviral – High Throughput Screening for Foot and Mouth Disease Virus Antivirals. FMDV antiviral cell-based qHTS. 410,000 tested, 1.2% active. AID 1159524, 2015. Potency, µM (doses to about 57.9 µM), hits mostly inhibitors; calls by dose curve; tested in HEK293T cells; further: read-out not given here; nearly all actives have a fitted effect of over 45% in size
LASV entry inh – qHTS for Inhibitors of binding or entry into cells for Lassa Virus; Lassa virus pseudotype entry inhibition, cell reporter; Potency, µM (titrated, usually from 37.9 µM), usual class: inhibitors; 300,000 tested, 1.2% active; AID 540256, 2011; calls by dose curve; tested in HEK293 cells; further: nearly all actives have a fitted effect of over 50% in size
A number is an active result; n = inactive; u = inconclusive; x = no result given; [ ] = another dose, or the depositor's remark. Rows were chosen to be rich in hits. Some 7.9% of all compounds tested hit in one or more screens of this group.

SMILES	MARV entry inh	HCMV inh	HCV inh	FMDV antiviral	LASV entry inh
Nc1ncnc2c1ncn2[C@@H]1O[C@H](CO)C[C@H]1O	x	n	10µM	n	x
CCC(=O)N1CCc2cc(Br)cc(S(=O)(=O)CCC(=O)NCc3ccccc3)c21	n	n	x	n	n
COc1ccc(-c2cc(C(=O)O)c3ccccc3n2)c(OC)c1	n	n	n	n	n
N#C/C(=C\c1ccc(OCc2ccc(F)cc2)cc1)C(=O)Nc1cccc(C(=O)O)c1	x	-75	n	n	x
CCCn1c(SCc2nc(-c3ccc(OC)cc3OC)no2)nnc1-c1ccc(Cl)cc1	n	n	x	n	n
NC(=S)N/N=C/c1ccc(-n2nncc2-c2ccc(Cl)cc2)cc1	u	x	12.6µM	n	11.2µM
CN(C)c1ccc(-c2cc(NCc3ccccc3)ncn2)cc1	x	x	x	n	x
CN1C(=O)COCc2cc(-c3ccc(F)c(Cl)c3)ccc21	x	n	x	x	x
NS(=O)(=O)c1ccc(CCNc2ncnc3c2c(-c2ccccc2)cn3-c2ccc(F)cc2)cc1	u	n	11.2µM	15.8µM	u
COC(=O)c1ccc(NC(=O)Cc2coc3cc(C)ccc23)cc1	n	n	x	n	n
CCCc1cc(=O)oc2cc(OCC(=O)NCCN3CCOCC3)c(Cl)cc12	x	-79	x	n	x
Cc1cc(C)c2nc(N(CCCN(C)C)C(=O)c3ccc4c(c3)OCCO4)sc2c1	u	u	11.2µM	n	u
CCC(C(=O)NCCCc1ccccc1)n1nc(C)c2c(C)n(-c3ccccc3)nc2c1=O (stereo not drawn)	u	-67	u	n	n
COc1ccc2sc(-c3ccccc3OC)c(-c3ccc(OCCN(C)C)cc3)c2c1	x	n	10µM	n	x
O=C(Nc1ccc(Cl)cc1)c1ccc(CN2CCc3ccccc3C2)cc1	x	n	1.6µM	n	x
CCCOc1cc(N(CC)CC)ccc1/C=C(/C#N)c1nc2ccc(C)cc2[nH]1	u	u	u	u	n
CC(=O)c1cccc(NC(=O)CSc2nc3ccccc3nc2Cc2ccc(F)cc2)c1	x	n	x	n	n
COc1cccc(Cn2c(=O)n(-c3ccccc3C)c(=O)c3c2c2cc(C)ccc2n3C)c1	x	-68	x	n	u
CSc1ccc(CNC(=O)C2CCCN(S(=O)(=O)N(C)c3ccc(F)cc3)C2)cc1 (stereo not drawn)	n	-61	x	u	x
CCN(CC)CCN(C(=O)C1=COCCO1)c1nc2cc(C)cc(C)c2s1	11.2µM	n	u	u	n
COc1ccc2c(Cl)c(-c3nnc(SCC(=O)c4ccccc4)n3C)sc2c1	u	n	11.2µM	n	u
COC(=O)c1c(NC(=O)CCCOc2ccc(C(C)(C)C)cc2)sc2c1C(C(=O)OC)CC2 (stereo not drawn)	x	-83.6	x	35.5µM	u
CCc1ccc2c(c1)/C(=C/C(=O)c1cccs1)C(=O)N2	u	-99.1	22.4µM	20µM	u
CCOC(=O)c1c(NC(=O)CS(=O)(=O)c2cn(CC)c3ccccc23)sc2c1CCCCC2	n	-71.5	u	n	u
Cc1cccn2c(=O)c3cc(C(=O)NC(C)c4ccccc4)c(=N)n(CCOCCO)c3nc12 (stereo not drawn)	u	n	x	n	n
SMILES	MARV entry inh	HCMV inh	HCV inh	FMDV antiviral	LASV entry inh
CC1CN(C(=O)c2ccc(Cl)c(S(=O)(=O)NCc3ccco3)c2)CC(C)O1 (stereo not drawn)	x	n	n	n	x
COCCCN(C(=O)c1cc2c(s1)CCCCC2)c1c(N)n(Cc2ccccc2)c(=O)[nH]c1=O	n	n	u	n	10µM
O=C(c1ccccc1)N1CCc2cc(CNS(=O)(=O)c3ccccc3Cl)ccc21	x	-78.1	x	u	u
CC(=O)Nc1ccc(-c2csc(NC(=O)C3CCN(S(=O)(=O)c4cccs4)CC3)n2)cc1	u	-69.3	u	u	u
CC(=O)C1=NN(c2ccccc2)C(c2cccs2)N1c1ccc(N(C)C)cc1 (stereo not drawn)	u	-80	u	16µM	21µM
CCSC(SCC)[C@H](O)[C@@H](O)[C@H](O)[C@H](O)CO	n	-64.6	n[8.37 µM]	n	n
NC(=O)c1cc([N+](=O)[O-])ccc1NCc1cccc([N+](=O)[O-])c1	x	n	n	n	x
CCCNC(=O)C1CCN(S(=O)(=O)c2cccs2)CC1	x	n	n	n	x
O=C(/C=C/c1cccs1)c1ccc(NC(=O)c2cccc(Br)c2)cc1	n	n	6.3µM	n	n

Assay outcomes (PubChem)
